# Screens: PubChem BioAssay, National Center for Advancing Translational Sciences (NCATS)
# Shown are actives, neighbours in structure and some others; about 10% of the full set was active somewhere.
# GLS inh = qHTS for Inhibitors of Glutaminase (GLS); Glutaminase kidney isoform, mitochondrial (Homo sapiens), O94925; Potency, µM (highest dose often 45.5 µM), without a hit: at the top dose activity change, negative = inhibition, actives largely listed as inhibitors; 410,000 compounds, 0.21% hits; AID 624170, 2012; GLS enzymatic activity, qHTS titration; further: on the % scale 0 is the no-effect control and ±100 the full control effect
#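 Compounds were pin-transferred onto hKGA, after which L-glutamine (1 mM solution) and a detection mix of glutamate oxidase, HRP and Amplex Red were added. Initial and 30 min RT fluorescence reads were collected.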
# BAZ2B block = qHTS Assay for Inhibitors of BAZ2B. Bromodomain adjacent to zinc finger domain protein 2B (Homo sapiens), Q9UIF8. AlphaScreen BAZ2B-H3K14Ac peptide displacement. Potency, µM (highest dose often 114 µM), for the others: at the highest dose activity change, negative = inhibition, usual class: inhibitors. 360,000 compounds, 4.4% hits. AID 504333, 2011; further: on the % scale 0 is the no-effect control and ±100 the full control effect; nearly all actives have a fitted effect of over 60% in size
#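 In this displacement format the biotinylated H3(5-23) peptide acetylated at Lys14 serves as ligand at 50 nM, with BAZ2B at 50 nM in PBS pH 7.4 containing 0.01% Tween-20. Donor and acceptor beads are 10 ug/mL final.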
# G9a block = qHTS Assay for Inhibitors of Histone Lysine Methyltransferase G9a; Histone-lysine N-methyltransferase EHMT2 (Homo sapiens), Q96KQ7; G9a H3K9 monomethylation, AlphaScreen, 2 h; Potency, µM (top dose mostly 102 µM), for the others: at the highest dose activity, negative = inhibition, usual class: inhibitors; 350,000 compounds, 8.8% hits; AID 504332, 2011; further: on the % scale 0 is the no-effect control and ±100 the full control effect; nearly all actives have a fitted effect of over 75% in size
#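 Using a bead-based AlphaScreen, monomethylated H3K9 product from 2 h room-temperature reactions (G9a 20 nM, peptide 500 nM, SAM 20 uM) was detected with 0.5 ug/mL rabbit anti-H3K9me1 antibody.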
# JMJD2A Tudor = qHTS Assay for Inhibitors of JMJD2A-Tudor Domain | Lysine-specific demethylase 4A (Homo sapiens), O75164 | AlphaScreen JMJD2A-Tudor / H3K4me3 peptide binding | AID 504339, 2011 | Potency, µM (doses to about 114 µM), for inactives: top-dose activity change, negative = inhibition, most hits filed as inhibitors | 390,000 compounds, 4.4% hits; further: on the % scale 0 is the no-effect control and ±100 the full control effect; nearly all actives have a fitted effect of over 50% in size
# Target sequence (O75164 whole entry, looked up, the tested form may be a part): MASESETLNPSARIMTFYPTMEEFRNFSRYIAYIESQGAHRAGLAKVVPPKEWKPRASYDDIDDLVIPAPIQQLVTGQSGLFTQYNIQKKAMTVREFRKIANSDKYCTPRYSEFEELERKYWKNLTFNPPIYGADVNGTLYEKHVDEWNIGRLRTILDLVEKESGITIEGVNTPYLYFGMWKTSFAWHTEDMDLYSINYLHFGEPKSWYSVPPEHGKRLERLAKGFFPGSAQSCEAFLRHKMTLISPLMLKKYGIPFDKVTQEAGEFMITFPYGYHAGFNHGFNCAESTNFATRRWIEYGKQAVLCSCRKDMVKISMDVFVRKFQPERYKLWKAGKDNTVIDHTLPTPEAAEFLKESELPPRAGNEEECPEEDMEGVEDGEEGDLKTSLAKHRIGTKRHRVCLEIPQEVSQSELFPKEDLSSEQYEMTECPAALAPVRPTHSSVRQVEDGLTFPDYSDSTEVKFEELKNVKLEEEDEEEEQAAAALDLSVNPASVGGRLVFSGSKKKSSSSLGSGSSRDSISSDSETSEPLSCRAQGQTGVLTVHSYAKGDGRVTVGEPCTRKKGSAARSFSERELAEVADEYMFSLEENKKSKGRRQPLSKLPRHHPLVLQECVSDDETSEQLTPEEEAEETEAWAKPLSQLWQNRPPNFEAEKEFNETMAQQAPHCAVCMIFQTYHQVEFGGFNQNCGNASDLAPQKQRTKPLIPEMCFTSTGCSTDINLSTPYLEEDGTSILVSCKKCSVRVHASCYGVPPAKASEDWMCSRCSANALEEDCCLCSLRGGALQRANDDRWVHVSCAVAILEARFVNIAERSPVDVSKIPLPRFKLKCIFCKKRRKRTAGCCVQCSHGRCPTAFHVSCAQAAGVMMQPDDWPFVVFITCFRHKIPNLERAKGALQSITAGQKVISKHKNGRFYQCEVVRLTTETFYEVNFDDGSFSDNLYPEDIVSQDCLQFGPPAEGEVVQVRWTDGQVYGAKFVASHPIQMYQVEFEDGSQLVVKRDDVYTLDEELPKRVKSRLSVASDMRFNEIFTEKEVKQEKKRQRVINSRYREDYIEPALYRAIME
# HP1b binding inh = HTS for Inhibitors of HP1-beta Chromodomain Interactions with Methylated Histone Tails. AlphaScreen HP1-beta / biotin-H3K9me3 peptide binding. Potency, µM (top dose mostly 114 µM), for inactives: top-dose activity change, negative = inhibition, most hits filed as inhibitors. 390,000 compounds, 0.56% hits. AID 540317, 2011; further: nearly all actives have a fitted effect of over 70% in size
#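 Compound inhibition of the preformed complex between 50 nM HP1-beta and 50 nM biotinylated H3K9me3 peptide was read by AlphaScreen. Buffer was PBS pH 7.4 with 0.01% Tween-20. Incubations ran 30 min at room temperature, with 10 ug/mL donor/acceptor beads.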
# Starred values were filed as active, the others as inactive; ? = inconclusive; . = no result given; [ ] = another dose, or the depositor's remark. The call rests on the fitted dose curve; in most records, active means well fitted curve in the direction sought with a large enough effect; inconclusive means small, poorly fitted or top-dose-only effect, or another doubt; inactive means no such curve, though single readings can be large; an effect the other way counts as inactive or inconclusive. Potency means the concentration at half of the fitted maximal effect.
SMILES,GLS inh,BAZ2B block,G9a block,JMJD2A Tudor,HP1b binding inh
Cc1cc(C)cc(C(=O)NCC(=O)OCC(=O)N2c3ccccc3NC(=O)C2(C)C)c1,0%,45µM*,-46%[59 µM],-1%,32%
COc1cc(/C=C/C(=O)OCC(=O)Nc2ccc(C)c(S(=O)(=O)N3CCCCC3)c2)ccc1O,?,?,?,35µM*,-15%
COc1cccc(CNS(=O)(=O)c2ccccc2Br)c1OC,23%,.,.,79µM*,32%
CCn1c(/C=C/N(C(C)=O)c2ccccc2)[n+](CCCS(=O)(=O)[O-])c2cc(Cl)c(Cl)cc21,0%,-13%,15%[12.7 µM],-17%,29%
COc1ccc(N2C(=O)C(Cl)=C(N3CCOCC3)C2=O)cc1,8%,-2%,.,-8%,37%
Oc1ccc(/C=N/n2c(-c3ccccc3)n[nH]c2=S)cc1Br,-8%,-34%,0.89µM*,8.9µM*,9%
O=C(CN1C(=O)S/C(=C\c2ccccn2)C1=O)Nc1ccccc1,-3%,-8%,-2%[0.501 µM],-5%,29%
COc1ccc(-n2cnc3cc(C(=O)NCCC4=CCCCC4)ccc32)cc1,-4%,-10%,-40%[59 µM],-21%,34%
CCOc1cc(C(=O)N2CCn3c4c(c5cc(C)ccc53)CCCC42)cc(OCC)c1OCC (stereo unspecified),-4%,-14%,-2%[59 µM],-13%,7%
CCCC(=O)O[C@]1(C(=O)CCl)[C@H](C)C[C@@H]2[C@H]3CCC4=CC(=O)C=C[C@]4(C)[C@@]3(F)C(=O)C[C@@]21C,4%,.,-27%[12.7 µM],.,.
Cc1ccc(-n2c(=O)c3c(c4cc(C)ccc4n3C)n(CC(=O)Nc3ccc(F)cc3)c2=O)cc1,9%,-9%,-17%[59 µM],-17%,-15%
CCCC(=O)Nc1nnc(-c2ccc3c(c2)OCCO3)o1,9%,79µM*,3%,?,-7%
COc1cccc(C(=O)Nc2nnc(S(=O)(=O)N3CCCc4ccccc43)s2)c1,16%,?,?,-33%,-20%
COc1cc([N+](=O)[O-])ccc1NC(=S)Nn1cnnc1,3%,?,10µM*,-33%,?
CCCOC(=O)CCCN1C(=O)/C(=C2\SC(=S)N(CCCC(=O)OCCC)C2=O)SC1=S,-12%,3.2µM*,1.1µM*,?,?
Cc1cccc2c1c(N=NC(N)=S)c(O)n2C1OC(CO)C(O)C(O)C1O (stereo unspecified),10%,0%,35µM*,-2%,29%
CCOC(=O)c1c(C)[nH]c(C)c1C(=O)COC(=O)c1cc2ccccc2cc1O,?,?,50µM*,?,-15%
CC(=O)Nc1ccc(S(=O)(=O)NCCC(=O)NCc2ccco2)cc1,-1%,.,.,.,.
CCc1nnc(NS(=O)(=O)c2ccc(NC(=S)NC(=O)/C=C/c3ccc(OC)cc3)cc2)s1,24%,?,50µM*,32µM*,?
Cn1c(CCNC(=O)c2ccccc2Cl)n[nH]c1=S,9%,4%,-18%[12.7 µM],45µM*,9%
O=C(CCN1C(=O)/C(=C/c2cccc(Br)c2)SC1=S)NNC(=O)c1cccnc1,5%,3%,-20%,-9%,11%
CCN(CC)c1ccc(/C=N/NC(=O)c2c(Cl)cnn2C)c(O)c1,7%,79µM*,-3%[59 µM],-33%,43%
COc1ccc(CCNC(=O)CSc2nc(-c3ccc(F)cc3)cc(C(F)(F)F)n2)cc1OC,-1%,-28%,1%[59 µM],-20%,22%
N#C/C(=C\c1ccc(OCc2ccc(C(=O)O)cc2)cc1)C(=O)NCc1ccccc1,6%,?,?,?,42%
CCOC(=O)c1c(/N=C/c2cccc([N+](=O)[O-])c2O)sc(C)c1C,19%,45µM*,7.1µM*,50µM*,45µM*
SMILES,GLS inh,BAZ2B block,G9a block,JMJD2A Tudor,HP1b binding inh
CC1(c2nnc(-c3ccncc3)o2)CC(c2cccc(Cl)c2)=NO1 (stereo unspecified),7%,.,.,-25%,36%
Cc1nnc(N2CCC(C(=O)N3CCCCC3)CC2)c2nn(-c3ccccc3)c(C)c12,-2%,-5%,-10%[59 µM],-21%,34%
CCCc1cc(=O)oc2c(C)c3c(cc12)CN(CCc1ccc(Cl)cc1)CO3,18%,-9%,3%[59 µM],-23%,44%
CCCCNC(=O)c1ccc2c(c1)NC(=O)C(CS(=O)(=O)Cc1cccc(C)c1)N2 (stereo unspecified),-14%,10%[57.1 µM],14µM*,-12%,48%
CC(=O)c1c(C)[nH]c(C(=O)N2CCCCCC2)c1C,?,50µM*,35%[0.501 µM],-35%[11.4 µM],?
Cc1ccc(S(=O)(=O)ON2C(=O)c3cccc4cccc(c34)C2=O)cc1,-2%,-2%,28%[59 µM],-24%,54%
Cc1ccc(C(=O)Nc2ccc3nc(SCC(=O)N4CCCc5ccccc54)sc3c2)cc1,-3%,-9%,-27%[59 µM],-15%,35%
Cc1sc2ncn(CC(=O)N(C)C3CCCCC3)c(=O)c2c1C,-4%,9%,40µM*,-20%,-2%
C[C@H](c1ccccc1)N1C[C@H](COCc2ccccc2)Oc2cc(N3CCC[C@H]3C(N)=O)ccc2S1(=O)=O,2%,.,.,.,.
CCC1CCCCN1CC(O)COCc1cccc(OC)c1 (stereo unspecified),-13%,-16%,13%,-8%,-8%
COc1ccccc1NC(=O)CN1CCN(CC(=O)Nc2ccccc2F)CC1,11%,.,.,-10%[11.4 µM],46%
Cc1ccc(NC(=O)CCCCCC2NC(=O)NC2C)cc1 (stereo unspecified),5%,0.79µM*,?,0.35µM*,1.1µM*
CSC1=NC2C(N1)N(C)C(=O)N2C (stereo unspecified),1%,35µM*,7.9µM*,-15%,30%
Cc1cccc(C)c1NC(=O)N1C(C(=O)O)CSC1C(=O)O (stereo unspecified),0%,?,?,18µM*,-6%
CC(=Nc1ccc(Br)cc1)c1sc2ccccc2c1O,-8%,-12%,89%,-2%,79%
NC(=S)NNc1ccnc2cc(Cl)ccc12,6.3µM*,50µM*,1µM*,45µM*,?
NC(=O)N/N=C/c1ccc(-c2ccc(S(=O)(=O)Nc3ncccn3)cc2)o1,-3%,-12%,11µM*,-12%,13%
Cc1nnc(NC(=O)CCSCCC(=O)Nc2nnc(C)s2)s1,?,50µM*,50µM*,50µM*,-17%
COc1ccc(C(=O)NCCSc2c(C)[nH]c3ccccc23)cc1,1%,71µM*,-49%[59 µM],-33%,16%
